“And” between values parts separate entries of the source, which are not always exact repeats. Equal entries are not always repeated. The whole screen tested about 430,000 compounds, of which about 2,600 (0.6%) were called active. No stated cut-off is given here; in the data, active means inhibition mostly above about 37% (no sharp cut-off); inactive means mostly below about 20%. Shown is part of a subset that was picked to be rich in actives.
The compounds below were run on PriA–SSB C-terminal tail interaction (Klebsiella pneumoniae) (assay: blocks PriA binding to SSB C-terminal tail, primary screen, biochemical, AlphaScreen (AID 1272365;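 further: plate controls were negative control peptide for no effect and reference peptide for full effect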)). Settings: AlphaScreen SSBct-PriA binding, biotinylated peptide; at 33 µM, stronger effect = higher value.
For `O=[N+]([O-])c1ccc(N2CCCCC2)c2cccnc12`, the inhibition was 46.9% (inactive).
For `CC(=NNC(=O)c1c(Cl)c(C)nn1C)c1cccc(NC(=O)C2CCCC2)c1`, the inhibition was 2.34% (inactive).
`Cc1cc(C)c(S(=O)(=O)NCCC(=O)NCc2cccnc2)cc1N(C)S(C)(=O)=O` was tested, and the inhibition was -9% (inactive).
`O=[N+]([O-])c1ccccc1NCc1ccccc1Cl` was tested, and the inhibition was -2.79% (inactive).
`Cc1ccc2c(CC(=O)NCc3ccccc3Cl)cc(=O)oc2c1` was tested, and the inhibition was -3% (inactive).
In the case of `COc1ccc2oc(-c3csc(NC(=O)c4ccc(N5C(=O)CCC5=O)cc4)n3)cc2c1`, the inhibition is reported as 6% (inactive).
For `CC(=O)c1sc(NC(=O)COc2ccc(Cl)cc2)nc1C`, the inhibition was -10% (inactive).
`O=C(C1CC=CCC1)N1CCCC(S(=O)(=O)c2ccc(F)cc2)C1` (stereo not drawn) was tested, and the inhibition was -14% (inactive).
In the case of `COc1cccc(NC(=O)C2C(c3ccccc3)C2(Cl)Cl)c1` (stereo not drawn), the inhibition is reported as -12.2% (inactive).
With `Cc1cc(C)c2c(n1)nn1c(NCc3ccc(Cl)cc3Cl)cc(C)nc21` the inhibition was -9% (inactive).
For `COc1ccc(NC(=O)NCc2ccc3c(c2)OCO3)c(OC)c1`, the inhibition was -0.59% (inactive).
`COC(=O)c1c(NC(=O)c2cc(C)no2)sc2c1CCCC2` was tested, and the inhibition was 0% (inactive).
`Cc1cc2ncc(NC(=O)NCCOc3ccccc3)cn2n1` was tested, and the inhibition was -12% (inactive).
`COC[C@@](C)(O)CNS(=O)(=O)c1ccccc1OC` was tested, and the inhibition was -2% (inactive).
In the case of `O=C(Nc1nc2c(s1)CN(Cc1ccccc1)CC2)c1cc(Cl)sc1Cl`, the inhibition is reported as 23% (inactive).
For `COc1ccccc1-c1nnc2n1N=C(c1ccc(Br)cc1)CS2`, the inhibition was -20% (inactive).
In the case of `CCC1SC(=S)N(C)C1=O` (stereo not drawn), the inhibition is reported as -17% (inactive).
In the case of `CCSc1nnc(NC(=O)CSc2nnc(CNC(=O)c3cccs3)o2)s1`, the inhibition is reported as -13% (inactive).
In the case of `COc1ccc(-c2ccc(CCC(=O)O)n2NC(=O)c2ccc(C(C)(C)C)cc2)cc1`, the inhibition is reported as -5.78% (inactive).
`Cc1cc(NC(=O)C(C)(C)Oc2ccc(Cl)cc2)n(-c2nc3c(c(=O)[nH]2)CCC3)n1` was tested, and the inhibition was -1% (inactive).
In the case of `COc1ncc(Br)c2ncccc12`, the inhibition is reported as -7% (inactive).
In the case of `COc1ccc2nc(N(CCN3CCOCC3)C(=O)c3ccccc3S(C)(=O)=O)sc2c1`, the inhibition is reported as 0% (inactive).
For `NS(=O)(=O)c1ccc(NC(=O)c2cn(Cc3cccc(F)c3)nc2OCc2cccc(F)c2)cc1`, the inhibition was -16% (inactive).
`O=C1/C(=C/c2cccs2)Oc2c1ccc1c2CN(Cc2ccccn2)CO1` was tested, and the inhibition was 101% (active).
In the case of `O=C(CC1(n2cccc2)CCOCC1)Nc1nc(-c2ccccn2)cs1`, the inhibition is reported as 109% (active).
In the case of `COc1ccc(S(=O)(=O)N2CCOCC2)cc1NC(=O)CSc1cc(C)ccc1C`, the inhibition is reported as 49.7% (active).
With `Nc1[nH]nc2nc(-c3ccccn3)ccc12` the inhibition was 94.2% (active).
In the case of `O=C(Nc1cnc(-n2ccnc2)nc1)c1ccccc1Cl`, the inhibition is reported as -6% (inactive).
In the case of `Cc1ccc(C(=O)Oc2ccc(C(=S)N3CCOCC3)cc2)cc1`, the inhibition is reported as -12.7% (inactive).
In the case of `O=[N+]([O-])c1cc(C(F)(F)F)ccc1NCCc1ccncc1`, the inhibition is reported as -11.2% (inactive).
`CCOC(=O)c1sc(=NC(=O)CCCSc2ccc(OC)cc2)n(C)c1C` was tested, and the inhibition was 2% (inactive).
In the case of `COc1ccc(NC(=O)Nc2ccc(N3CCOCC3)cc2)cc1`, the inhibition is reported as -16% (inactive).
`CC(C)CCN1C(=O)C(C)(C)COc2cc(NC(=O)CN3C(=O)c4ccccc4C3=O)ccc21` was tested, and the inhibition was -6% (inactive).
`CC(=O)c1ccc(S(=O)(=O)N2CC(S(=O)(=O)c3ccc(Cl)cc3)C2)cc1` was tested, and the inhibition was -15% (inactive).
With `COc1ccc(CC2(C)OC(c3ccc(C(C)(C)C)cc3)=NN2C(C)=O)cc1` (stereo not drawn) the inhibition was 62.5% (active).
With `Cc1cc(C)n(-c2nc(N)cc(=O)[nH]2)n1` the inhibition was 73% (active).
For `CCOc1cc(-c2nnc(NC(=O)c3cc(Cl)ccc3Cl)o2)cc(OCC)c1OCC`, the inhibition was 0% (inactive).
`Cc1cccc(CCNS(=O)(=O)c2ccc(S(=O)(=O)NC3CCCC3)cc2)c1` was tested, and the inhibition was -8.63% (inactive).
With `O=C1c2ccccc2NC(c2ccccn2)N1NS(=O)(=O)c1ccccc1` (stereo not drawn) the inhibition was -13.5% (inactive).
`O=C1c2ccccc2C(=O)c2c1cccc2N1CCN(Cc2ccccc2)CC1` was tested, and the inhibition was 50.5% (inactive).
`NCc1n[nH]c(=O)c2ccccc12` was tested, and the inhibition was -2% (inactive) and -4% (inactive).
For `Cc1ccc2c(c1)C1CN(C)CCC1N2S(=O)(=O)c1cccc(F)c1` (stereo not drawn), the inhibition was 39.2% (active).
For `Cc1ccc2nc(C(=O)O)cc(Nc3ccc(C)c(C)c3)c2c1`, the inhibition was -5% (inactive).
In the case of `CN(C)c1nn(CC(=O)NCc2ccc3c(c2)OCO3)cc1-c1ccc(Cl)cc1`, the inhibition is reported as 1% (inactive).
`O=C(Cc1csc(Nc2ccc(OC(F)(F)F)cc2)n1)NCc1ccco1` was tested, and the inhibition was -4% (inactive).
In the case of `O=C(ON=Cc1ccc(N2CCCCC2)c([N+](=O)[O-])c1)c1c(F)cccc1F`, the inhibition is reported as 41.1% (active).
With `Cc1cc(=O)[nH]c(-n2ncc(C(=O)Nc3ccc(OC(F)(F)F)cc3)c2C)n1` the inhibition was -10% (inactive).
`COc1cc(NC(=O)NCCc2ccc3c(c2)CCCN3C)cc(OC)c1` was tested, and the inhibition was 63% (active).
In the case of `COc1ccc(NC(=O)CCSc2ccc(C)cc2)c([N+](=O)[O-])c1`, the inhibition is reported as 62% (active).
In the case of `COc1ccccc1-n1cnc2cc(NS(=O)(=O)c3ccccc3)ccc21`, the inhibition is reported as 73.9% (active).
For `CCOC(=O)CNC(=O)NC1CC(=O)N(c2ccccc2)C1` (stereo not drawn), the inhibition was 32% (inactive).
With `Cc1cccc(-n2cnc(C(=O)Nc3cccnc3)c2)n1` the inhibition was -12.9% (inactive).
For `CN(C)CC#CCNC(=O)c1c(F)cccc1Cl`, the inhibition was -2% (inactive).
With `O=C(NCCCn1ccnc1)C(=O)NCC1OCCN1S(=O)(=O)c1cc(F)ccc1F` (stereo not drawn) the inhibition was 70.1% (active).
With `Cc1cc(=O)n(CC(=O)Nc2ccc(C(F)(F)F)cc2)c(-c2ccncc2)n1` the inhibition was -28% (inactive).
With `O=C(NCC(O)(c1ccccc1)C(F)(F)F)C(=O)Nc1ccccc1` (stereo not drawn) the inhibition was -3% (inactive).
In the case of `COc1cc(NS(=O)(=O)CCc2ccccc2)ccc1N1CCCC1=O`, the inhibition is reported as -16% (inactive).
For `Cc1ccc(Nc2cc(C)nc3c(C)ccc([N+](=O)[O-])c23)cc1`, the inhibition was 106% (active).
`COc1ccc(F)cc1S(=O)(=O)Nc1ccc2c(c1)CCCN2S(=O)(=O)c1ccccc1` was tested, and the inhibition was 1% (inactive).
With `Cc1ccc(S(=O)(=O)Nc2c(S(=O)(=O)c3ccccc3)c3nc4ccccc4nc3n2Cc2ccccc2)cc1` the inhibition was 34.2% (inactive).
`Cc1cccc(N2CCN(C(=O)CCc3csc4nc(-c5ccccc5)cn34)CC2)c1` was tested, and the inhibition was -16% (inactive).
For `COC(=O)c1sccc1S(=O)(=O)NCc1ccc(C(=O)c2ccco2)s1`, the inhibition was -24% (inactive).
`Cc1ccc2c(c1)C1CN(C)CCC1N2C(=O)c1ccccc1NS(=O)(=O)c1ccc(F)cc1C` (stereo not drawn) was tested, and the inhibition was -3.86% (inactive).
In the case of `Cc1cc([N+](=O)[O-])c(N2CCC[C@@H]2C(=O)O)c([N+](=O)[O-])c1`, the inhibition is reported as -16.2% (inactive).
With `NCCc1csc2nc(-c3cccc(F)c3)nn12` the inhibition was 16% (inactive).
`COc1ccc(SCCC(=O)Nc2nc(-c3ccccn3)cs2)cc1` was tested, and the inhibition was 81% (active).
For `CCOC(=O)c1c(NC(=O)c2c(F)cccc2F)sc2c1CCN(C(=O)OCC)C2`, the inhibition was -7% (inactive) and -12% (inactive).
With `COC(=O)c1ccc(C=NN2C(C)CCCC2C)cc1` (stereo not drawn) the inhibition was 14.5% (inactive).
`O=C1C(=O)N(CN2CCN(C(c3ccccc3)c3ccccc3)CC2)c2ccccc21` was tested, and the inhibition was -1% (inactive).
For `Cc1noc(C)c1CC(=O)NCCn1cnc2ccsc2c1=O`, the inhibition was -1% (inactive).
`CCOC(=O)c1ccc(NC(=O)CSc2nnc(-c3cccs3)n2-n2cccc2)cc1` was tested, and the inhibition was 0% (inactive).
With `COc1cc(OC)c(OC)cc1/C=C1/C(=O)NC(=N)N1C` the inhibition was -14.1% (inactive).
`NC(=NOC(=O)c1ccc(=O)n(Cc2ccccc2)c1)c1ccccn1` was tested, and the inhibition was 3.95% (inactive).
`COc1ncc(NC(=O)Nc2ccc(C)c(Cl)c2)c(N(C)C)n1` was tested, and the inhibition was 10% (inactive).
In the case of `CCc1ccccc1NC(=O)Nc1ccc(Nc2cc(-n3cccn3)ncn2)cc1`, the inhibition is reported as -23% (inactive).
In the case of `O=C(NCc1cccs1)NCc1cccnc1-c1ccsc1`, the inhibition is reported as -6% (inactive).
For `Cc1cc(C)c2nc(N(CCCn3ccnc3)C(=O)c3ccco3)sc2c1`, the inhibition was 95.7% (active).
With `CC(CCC(C)C)=NNc1ccc(S(N)(=O)=O)cc1[N+](=O)[O-]` the inhibition was 42.4% (active).
In the case of `COc1ccc(-c2nnc(SCC(=O)Nc3cccnc3Cl)n2C)cc1`, the inhibition is reported as 2.83% (inactive).
`COc1ccc(OC)c(C(=O)Nc2nnc(Cc3ccc(Cl)s3)o2)c1` was tested, and the inhibition was -12% (inactive).
With `O=C(NCCn1nc(C(F)(F)F)c2c1CCCC2)c1c(F)cccc1Cl` the inhibition was -4% (inactive).
In the case of `O=C(NCc1cccs1)C(=O)Nc1cccc(F)c1`, the inhibition is reported as -15% (inactive).
With `CC(=O)c1c(C)n(-c2ccc(C)cc2)c2ccc(O)cc12` the inhibition was -0.78% (inactive).
With `COc1ccc(S(=O)(=O)NCCn2nc(-c3ccncc3)ccc2=O)cc1F` the inhibition was -6% (inactive).
For `CSc1ccccc1NC(=O)C(=O)NC[C@]1(O)CCc2ccccc2C1`, the inhibition was -6% (inactive).
In the case of `CCOC(=O)c1c(NC(=O)CSc2nnc(Cc3csc(N)n3)n2C)sc(C)c1C`, the inhibition is reported as -7% (inactive) and 53.5% (active).
For `Cc1cc(N2CCC(NC(=O)c3ccc4ncsc4c3)CC2)n[nH]1`, the inhibition was -7% (inactive).
For `COCCCNC(=O)C(=O)Nc1ccc(Cl)cn1`, the inhibition was -18% (inactive).
With `Cc1cc(C)cc(NC(=O)N2CCN(c3ccc4nnc(C5CC5)n4n3)CC2)c1` the inhibition was -16% (inactive).
With `CC(=O)Nc1ccc(OCC(O)CN(c2ccc(C)cc2)S(C)(=O)=O)cc1` (stereo not drawn) the inhibition was -18% (inactive).
With `Cc1ccccc1-c1nc(CSc2nc(C)c(Cc3ccccc3)c(=O)[nH]2)c(C)o1` the inhibition was 7% (inactive).
With `COc1cc(OC)c2ccc(=O)oc2c1C(CCN1CCN(c2ccccc2)CC1)c1ccc2c(c1)OCO2` (stereo not drawn) the inhibition was 41.6% (active).
For `C=C1Cn2c(nnc2-c2ccc(Br)cc2)S1`, the inhibition was 97% (active).
